# This excerpt belongs to a sample that is enriched for hits.
# PKM2 act = activators of human pyruvate kinase M2; P14618; purified PKM2, Kinase-Glo ATP luminescence, activation; response scale: 0% is enzyme alone, no compound; Potency, µM (doses to about 57.5 µM), for the others: at the highest dose activation, usual class: activators; 0.34% of 260,000 active; AID 1631; note: nearly all actives have a fitted effect of over 55% in size
# Target sequence (P14618 whole entry, looked up): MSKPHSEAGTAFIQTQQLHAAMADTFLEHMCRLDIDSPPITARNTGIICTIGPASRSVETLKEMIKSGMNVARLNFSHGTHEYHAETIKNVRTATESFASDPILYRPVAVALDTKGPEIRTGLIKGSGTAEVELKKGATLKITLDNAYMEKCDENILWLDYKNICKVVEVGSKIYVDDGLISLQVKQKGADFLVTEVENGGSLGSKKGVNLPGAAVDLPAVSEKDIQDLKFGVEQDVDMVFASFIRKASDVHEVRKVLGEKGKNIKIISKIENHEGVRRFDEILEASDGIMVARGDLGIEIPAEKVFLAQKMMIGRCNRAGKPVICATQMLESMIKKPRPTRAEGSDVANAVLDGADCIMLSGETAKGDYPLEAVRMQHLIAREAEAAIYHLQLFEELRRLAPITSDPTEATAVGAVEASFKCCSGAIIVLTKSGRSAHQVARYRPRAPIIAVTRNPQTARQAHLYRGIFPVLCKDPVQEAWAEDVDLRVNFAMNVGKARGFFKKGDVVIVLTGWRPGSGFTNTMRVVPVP
#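 ATP formation by purified human PK-M2, quantified via coupled luciferase luminescence after 1 h at room temperature with 0.1 mM ADP and 0.5 mM PEP final.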
# BLM inh = Bloom syndrome helicase (human) inhibition; recombinant BLM DNA unwinding, fluorescence dequenching; 0.2% of 350,000 active; AID 2528; Potency, µM (series often up to 56.1 µM), for the others: top-dose activity change, negative = inhibition, usual class: inhibitors;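 note: plate controls were vehicle for no effect and no enzyme for full effect; nearly all actives have a fitted effect of over 35% in size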
# JMJD2E inh = JMJD2E (human) inhibition; B2RXH2; JMJD2E catalytic domain, FDH-coupled NADH fluorescence (FDH is formaldehyde dehydrogenase); Potency, µM (doses to about 57.1 µM), without a hit: top-dose activity change, negative = inhibition, most hits filed as inhibitors; 1.6% of 230,000 active; active = well fitted inhibition curve with a large enough effect, not every such curve was filed as active; inconclusive = small, poorly fitted or top-dose-only effect, or another doubt; inactive = no such curve, though single readings can be large or run the other way;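 note: 0% = wells with enzyme and -100% = buffer wells without enzyme; nearly all actives have a fitted effect of over 50% in size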
# RECQ1 inh = inhibitors of human RECQ1 DNA helicase | AID 2549 | 0.54% of 240,000 active | P46063 | RECQ1 DNA unwinding, red fluorescence kinetic read | Potency, µM (series often up to 57.3 µM), for the others: at the highest dose activity, negative = inhibition, hits mostly inhibitors;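 note: plate controls were vehicle for no effect and no enzyme for full effect; nearly all actives have a fitted effect of over 30% in size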
#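 RECQ1T1 50 nM; forked duplex (20 bp + 30-nt ss tails) 200 nM, ATP 2 mM final; pH 8.0, 2 mM MgCl2, 2.5 ug/ml poly(dI-dC); 15 min compound preincubation; discontinuous kinetic read over 2 h at RT.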
# APE1 inh = inhibitors of human APE1 endonuclease; P27695; recombinant APE1, TAMRA/BHQ-2 abasic DNA cleavage fluorescence; Potency, µM (highest dose often 65.8 µM), for inactives: at the highest dose activity change, negative = inhibition, most hits filed as inhibitors; 0.35% of 350,000 active;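 note: plate controls were vehicle for no effect and reference inhibitor for full effect; nearly all actives have a fitted effect of over 55% in size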
#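 Step 1: APE1 (0.75 nM) with compound, 15 min RT. Step 2: add 50 nM fluorophore/quencher THF duplex. Step 3: three fluorescence reads 60 s apart (525/598 nm); read 3 minus read 1 = reaction progress.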
# An asterisk follows results filed as active; i = inactive; ? = inconclusive; / = not tested or not shown; [ ] = another dose, or the depositor's remark. Unless noted, calls come from the whole dose curve; as a rule, active = well fitted curve in the direction sought with a large enough effect; inconclusive = small, poorly fitted or top-dose-only effect, or another doubt; inactive = no such curve, though single readings can be large; an effect the other way counts as inactive or inconclusive. Unless noted, % is set by controls: 0 for no effect and ±100 for the full control effect; potency is the fitted concentration of half-maximal effect.
SMILES,PKM2 act,BLM inh,JMJD2E inh,RECQ1 inh,APE1 inh
COC(=O)/C=C\CCc1coc(/C=C\CNC(=O)OC)n1,/,1%[12.4 µM],/,5%[11.5 µM],22%[12.4 µM]
CCOC(=O)c1c(NS(=O)(=O)c2cccc(OC)c2)sc2c1CCC2,16µM*,-12%,?,?,-6%
CCc1cc(=O)oc2cc(OCC=C(C)C)ccc12,23%,-6%,?,-17%,2%
O=C1S/C(=C\C=C\c2ccco2)C(=O)N1c1ccc(O)cc1,16%,25µM*,1%,4%,9%
CCCOCc1ccc(O)c2ncccc12,1%,-2%,14µM*,24%,-4%
Cc1cccc(S(=O)(=O)c2c(N)n(Cc3ccco3)c3nc4ccccc4nc23)c1,22µM*,-15%,?,-19%,-5%
Clc1ccc(SCc2cn3ccccc3n2)cc1,0%,-4%,-3%,i,-8%
COC(=O)[C@@H]1[C@@H]2C[C@H]3c4[nH]c5ccccc5c4CCN3C[C@@H]2CC[C@@H]1O,/,-4%,?,-11%,?
O=C(O)C1CC(CCCP(=O)(O)O)CCN1 (stereo not drawn),/,-2%,/,-8%,0%
C[C@H](Cc1ccc(O)c(O)c1)[C@@H](C)Cc1ccc(O)c(O)c1,/,/,14µM*,2.5µM*,?
COC(=O)c1ccc(O)cc1,/,1%,/,-3%,43%
CO[C@H]1COC(=O)C/C=C\[C@H](C)[C@@H](OC)COC(=O)[C@@H](C)COC(=O)C/C=C\[C@@H]1C,/,1%[12.4 µM],/,17%[11.5 µM],-11%[12.4 µM]
Oc1ccc(CNc2ccc(C(F)(F)F)cc2Cl)c2cccnc12,/,/,/,/,11%
Fc1cccc(CNc2ncnc3ccc(-c4cccnc4)cc23)c1,/,/,/,/,24%
CC(C)[C@H](NS(=O)(=O)c1cccc(Cl)c1)C(=O)OCC(=O)NC(=O)CN1CCCC1=O,/,/,/,/,13µM*
C[C@@H]1CC[C@@H]2C(=O)N3[C@@H](CC[C@@H](C)[C@@H]3c3ccc(-c4ccco4)cc3)C(=O)N2[C@H]1c1ccc(-c2ccco2)cc1,/,-23%[12.4 µM],/,?,-2%[12.4 µM]
Oc1ccc(F)c2cccnc12,-2%,-4%,20µM*,-2%,2%
CCn1cc(C(=O)NCc2ccc(C)o2)c2cc(OC)c(OC)cc2c1=O,14µM*,-6%,?,-3%,-3%
C=CCCCC,/,/,/,-9%,0%
O=C(O)CCCC/C=C(\c1ccccc1)c1cccnc1,/,2%,/,/,/
COc1cc(C=Nc2cccc(C)c2)c(O)c([N+](=O)[O-])c1,-4%,-18%,-5%,-1%,-2%
C/C(=N/O)c1ccccn1,-3%,-1%,18µM*,-18%,-7%
CN(Cc1c(O)ccc2c1oc(=O)c1ccccc12)C1CCCCC1,-8%,2%,25µM*,-9%,0%
COc1ccc(C(=O)N/N=C/c2sc3ccccc3c2O)cc1,1%,-2%,35µM*,-4%,3%
CC1=C(C(=O)OC(C)C)C(c2ccc(N(C)C)cc2)C2=C(CC(C)(C)CC2=O)N1 (stereo not drawn),8%,-2%,14µM*,i,20%
Cc1c(N2C(=O)/C(=C\c3ccc(N(C)C)cc3)N(C)C2=S)c(=O)n(-c2ccccc2)n1C,-13%,-8%,-1%,28µM*,-4%
Cc1ccc(NC(=O)CSc2nnc(-c3cccc([S+](=O)([O-])N4CCCC4)c3)n2-c2c(C)cccc2C)cc1,/,/,/,/,-9%
